# Screens: PubChem, The Scripps Research Institute Molecular Screening Center
# This is a sample that favours compounds with a hit; in the whole collection about 4.1% have one here.
# rCAG binder: r(CAG) repeat RNA binding; TO-PRO-1 dye displacement fluorescence; inhibition, % at 3 µM; AID 651821; actives 1.3% (n = 370,000);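 active = inhibition above the plate cutoff, the mean of all test compounds on that plate plus 3 SD, cut at about 35% in these data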;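 also: 0% = DMSO alone and 100% = 100 µM mitoxantrone as full dye displacement; higher means more dye released from RNA so lower well fluorescence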
# MBD2 inh: blocks human MBD2 binding to methylated DNA | Q9UBB5 | TR-FRET, MBD2 binding to methylated oligonucleotide | inhibition, % at 4.4 µM | actives 0.31% (n = 370,000) | AID 686964; in the data active = inhibition above about 13%
# UHRF1 binding: human UHRF1 methylated DNA binding inhibitors | UHRF1 binding to methylated oligo, TR-FRET | AID 687016 | Q96T88 | inhibition, % at 4.4 µM | actives 0.75% (n = 370,000); in the data active = inhibition above about 21%;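 also: UHRF1 SRA domain binding a hemimethylated CpG hairpin DNA probe; 0% = median of test compound wells and 100% = reference inhibitor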
# ABHD5-PLIN5 inh: inhibitors of human ABHD5-perilipin-5 interaction; Q00G26+Q8WTS1; Split G. princeps luciferase complementation, luminescence, 4 h; inhibition, % at 4 µM; actives 0.78% (n = 360,000);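 active = inhibition above the mean inhibition across every tested compound plus 3 SD, cut at about 22% in these data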;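 also: 0% = DMSO only wells and the 100% control is not disclosed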
# LEDGF integ inh: blocks HIV-1 LEDGF/p75-dependent DNA integration. TR-FRET IN-LEDGF/p75 DNA integration, Eu/Cy5. AID 743269. actives 0.64% (n = 370,000). inhibition, % at 3.7 µM;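 active = inhibition above the screen-wide mean plus 3 SD, cut at about 13% in these data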;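 also: signal is the Cy5 over europium emission ratio at 671 and 618 nm; 0% = plate median of compound wells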
# PRMT1 inh: blocks human protein arginine methyltransferase 1 | AID 652257 | recombinant PRMT1, activity-based probe fluorescence polarization | inhibition, % at 2.79 µM | actives 1.3% (n = 370,000);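 active = inhibition above about 21% made by adding two undisclosed values, limit read from the data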
# Target sequence (Q99873 whole entry, looked up): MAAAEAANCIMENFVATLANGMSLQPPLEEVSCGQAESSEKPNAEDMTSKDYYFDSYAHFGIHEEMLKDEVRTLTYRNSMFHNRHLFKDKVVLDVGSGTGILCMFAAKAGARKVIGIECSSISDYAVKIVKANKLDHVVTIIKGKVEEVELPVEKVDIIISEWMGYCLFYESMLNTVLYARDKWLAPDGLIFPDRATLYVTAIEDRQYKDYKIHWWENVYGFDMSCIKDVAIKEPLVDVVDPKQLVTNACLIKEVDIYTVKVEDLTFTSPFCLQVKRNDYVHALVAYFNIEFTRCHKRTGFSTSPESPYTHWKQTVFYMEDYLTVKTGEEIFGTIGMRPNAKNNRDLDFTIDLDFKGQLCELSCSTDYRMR
# * marks the source's active call; other numbers are inactive results; i = inactive; nt = no result given.
SMILES,rCAG binder,MBD2 inh,UHRF1 binding,ABHD5-PLIN5 inh,LEDGF integ inh,PRMT1 inh
O=C(Nc1ccncc1)Nc1cccc(C(F)(F)F)c1,2.2,-0.8,-1.7,4.5,0.3,1.6
Cc1sc(NC(=O)CSc2n[nH]c(N)n2)c(C#N)c1C,50.4*,4.2,-0.2,-5.3,-1.1,-0.3
COc1ccc(Cl)cc1NC(=S)N(Cc1ccccc1C)CC1CCC(C(=O)O)CC1 (configuration not stated),44.9*,2.4,0.2,6.7,-1.0,2.8
COc1ccc2noc3c2c1C(=O)c1ccccc1-3,i,-7.0,-8.4,-1.3,9.4,157.4*
CC1=NN(c2nc(-c3ccc(C)cc3)cs2)C(=O)C1N=Nc1ccccc1O (configuration not stated),25.1,-4.4,-3.4,-2.1,-0.5,-0.1
CC1(C)Nc2ccc(O)cc2-c2c1ssc2=S,9.9,-8.4,-7.2,-18.9,6.2,22.1*
CCCCOc1cccc(C2C(C(=O)c3ccc(C)o3)=C(O)C(=O)N2c2nnc(C)s2)c1 (configuration not stated),15.1,-3.2,-1.8,4.2,-2.3,23.1*
Cc1noc(C)c1S(=O)(=O)NCc1ccc(CN(C)C)cc1,0.5,2.9,33.5*,4.5,0.0,-4.0
CCOC(=O)C1=C(C)N(c2ccc(OC)cc2)C(=O)/C1=C\c1ccc(O)c(OCC)c1,8.2,-8.0,-7.3,14.5,4.8,31.8*
O=c1c(-c2ccccc2)nc2ccccc2n1C(c1ccccn1)c1nc2ccccc2[nH]1 (configuration not stated),13.2,-0.7,-4.7,12.9,1.4,6.9
Cc1cc(C(=O)Nc2ccc(S(=O)(=O)Nc3onc(C)c3C)cc2)cs1,10.4,-6.4,-3.5,6.1,2.8,-4.1
CC(=O)Nc1ccc(SCC(=O)Nc2oc(C)c3c(C)n[nH]c(=O)c23)cc1,-0.1,-1.4,0.2,-6.0,3.4,27.2*
CCc1nnn2c1Cn1c3ccccc3c(=O)n1[C@@H](C)C2,3.6,-4.5,0.7,nt,-2.2,0.9
O=C(Cn1cnc([N+](=O)[O-])n1)c1ccccc1,1.8,2.6,0.7,-2.7,-4.1,1.6
COc1ccc(Cl)cc1-n1c(=S)sc2c(=O)[nH]c(SCC(=O)C(C)(C)C)nc21,84.4*,0.4,0.1,-5.4,2.7,-0.2
CCOc1ccc(NC2=CC(=O)C(=O)c3ccccc32)cc1,7.1,-25.8,-8.0,-43.3,22.9*,1.7
CC1CCCCC1NC(=S)Nc1ccc(SC(F)F)cc1 (configuration not stated),-1.6,0.9,37.9*,-16.1,0.2,4.2
Cc1ccn2c(CNCCCn3cccn3)c(C(=O)N3CCCCCC3)nc2c1,-6.5,0.4,1.6,-1.3,1.4,-2.9
COc1ccccc1CCn1cnc(-c2ccc(F)cc2F)c1CC(C)C,0.4,2.4,4.3,nt,0.9,-0.7
CCC(C)NC(=O)CCNS(=O)(=O)c1ccc(Br)cc1 (configuration not stated),-0.6,0.6,31.7*,0.2,-0.4,2.6
Cc1ccc(S(=O)(=O)N2C[C@H]3N(C(=O)OC(C)C)N(C(=O)OC(C)C)C[C@H](OC(=O)NCc4ccccc4F)[C@@]3(O)C2)cc1,-1.2,7.3,21.6*,-3.4,-3.0,1.2
NC(=O)CSc1nnc(-c2ccc(S(=O)(=O)N3CCCCC3)cc2)n1-c1ccccc1,-4.2,4.4,40.4*,3.8,-0.9,-2.1
Cc1cc(C)cc(C(=O)OCCN(C)C2CN(Cc3cn(Cc4ccccc4F)nn3)S(=O)(=O)C2)c1 (configuration not stated),-0.7,2.7,8.2,nt,0.5,-2.3
c1ccc(-c2noc(C3CCC3)n2)nc1,-0.1,10.9,24.8*,7.2,0.8,2.7
C=CCOc1ccccc1/C=c1\sc2nc(=O)c(C)nn2c1=O,nt,nt,nt,-17.4,nt,nt
SMILES,rCAG binder,MBD2 inh,UHRF1 binding,ABHD5-PLIN5 inh,LEDGF integ inh,PRMT1 inh
Cc1ccc(NC(=O)c2cc(NC(=O)CCC(=O)O)ccc2N2CCCCC2)cc1,10.9,3.7,2.5,3.5,-4.1,-2.6
S=c1[nH]nc(-c2cc(-c3ccccc3)n[nH]2)n1/N=C/C=C/c1ccccc1,24.9,-2.0,-0.8,-6.3,-1.7,3.3
CCN(CC)CCCNC(=O)CSc1nnc(-c2ccncc2)n1-c1ccc(OC)cc1,0.0,1.5,3.9,nt,2.9,4.3
O=C(OCc1cn(Cc2ccc(F)cc2F)nn1)N1CCOCC1,3.1,0.8,2.5,nt,-3.5,8.0
Cc1c(C)c2ccc(OCC(=O)NC(Cc3ccc(Cl)cc3)C(=O)O)cc2oc1=O (configuration not stated),20.8,3.7,-2.5,-5.9,-0.8,-2.4
CC[C@@H](CCCc1ccc(OC)cc1)CCC(=O)N(c1ccccc1)c1ccccc1,4.6,-0.1,-0.5,nt,-2.2,3.1
CC(C)OC(=O)CSc1nc2ccccc2s1,-2.6,9.9,23.2*,-3.7,2.5,1.8
c1ccc(Nc2nnc(-c3ccc4c(c3)OCO4)o2)cc1,3.1,-1.5,15.3,nt,-0.7,12.2
COc1ccc(CCNC(=O)c2cc3c(=O)n4ccccc4nc3n(CCCN3CCOCC3)c2=N)cc1,6.2,-4.5,23.6*,11.1,-0.2,2.1
CC12C(=O)N(c3ccccc3C(=O)O)C(=O)C1C1C=CC2C1 (configuration not stated),1.9,1.9,-1.9,1.7,4.5,-1.9
Clc1cccc(Cc2c(-c3cccc(Cl)c3)nc3ccc(Br)cn23)c1,10.1,4.6,3.4,-12.6,-3.0,3.0
COc1ccccc1-c1nc(S(=O)(=O)c2ccccc2)c(N2CCOCC2)o1,-4.5,2.6,-2.2,22.4*,2.8,6.5
O=c1cc(O)n(C2CCCCCC2)c(=O)[nH]1,23.1,-2.0,-3.5,-23.3,-0.8,24.1*
NS(=O)(=O)c1ccc(N/N=C/c2cn(-c3ccccc3)nc2-c2cccs2)c([N+](=O)[O-])c1,4.3,2.7,7.8,-2.5,-3.3,3.6
CCc1ccc(O)c(N=Cc2ccccc2O)c1,7.2,-4.0,31.7*,2.9,3.2,-0.5
O=C(c1cncc(Br)c1)N1CCN(S(=O)(=O)c2ccc3ccccc3c2)CC1,1.9,-1.4,3.5,0.4,23.1*,1.7
COc1ccc(C2CC(=O)C(c3ccccc3OC)=CN2Cc2ccccc2)cc1 (configuration not stated),-1.2,3.0,0.8,nt,1.8,-3.3
CCOc1ncccc1C(=O)Nc1ccc(F)c(Cl)c1,3.2,7.8,76.2*,-0.7,0.0,5.9
COc1ccc(N)c2c1C(=O)c1ccccc1C2=O,26.4,-9.3,-13.7,6.4,-2.8,-1.4
C=CCn1c(SCc2c(C)noc2C)nc2cc(C(=O)O)ccc2c1=O,12.7,0.3,2.8,0.7,-0.6,1.1
